Source: the supplement of paper PMC3334620
Whole data set: some 33,000 sequences, median “E-score (-0.5 to 0.5)” near -0.054, cut for the highest 2% near 0.39. The full list was thinned out, with the highest values kept by preference.

These sequences were tested against Ylr278c (UniProt Q05854) (assay: PBM E-score (8-mer binding enrichment) (E-score (-0.5 to 0.5)); higher = stronger / more preferred TF binding). Settings: protein concentration: 200 nM; construct: GST-DNA-binding domain.
UniProt Q05854, sequence (Q05854 whole entry, the tested form may be a part): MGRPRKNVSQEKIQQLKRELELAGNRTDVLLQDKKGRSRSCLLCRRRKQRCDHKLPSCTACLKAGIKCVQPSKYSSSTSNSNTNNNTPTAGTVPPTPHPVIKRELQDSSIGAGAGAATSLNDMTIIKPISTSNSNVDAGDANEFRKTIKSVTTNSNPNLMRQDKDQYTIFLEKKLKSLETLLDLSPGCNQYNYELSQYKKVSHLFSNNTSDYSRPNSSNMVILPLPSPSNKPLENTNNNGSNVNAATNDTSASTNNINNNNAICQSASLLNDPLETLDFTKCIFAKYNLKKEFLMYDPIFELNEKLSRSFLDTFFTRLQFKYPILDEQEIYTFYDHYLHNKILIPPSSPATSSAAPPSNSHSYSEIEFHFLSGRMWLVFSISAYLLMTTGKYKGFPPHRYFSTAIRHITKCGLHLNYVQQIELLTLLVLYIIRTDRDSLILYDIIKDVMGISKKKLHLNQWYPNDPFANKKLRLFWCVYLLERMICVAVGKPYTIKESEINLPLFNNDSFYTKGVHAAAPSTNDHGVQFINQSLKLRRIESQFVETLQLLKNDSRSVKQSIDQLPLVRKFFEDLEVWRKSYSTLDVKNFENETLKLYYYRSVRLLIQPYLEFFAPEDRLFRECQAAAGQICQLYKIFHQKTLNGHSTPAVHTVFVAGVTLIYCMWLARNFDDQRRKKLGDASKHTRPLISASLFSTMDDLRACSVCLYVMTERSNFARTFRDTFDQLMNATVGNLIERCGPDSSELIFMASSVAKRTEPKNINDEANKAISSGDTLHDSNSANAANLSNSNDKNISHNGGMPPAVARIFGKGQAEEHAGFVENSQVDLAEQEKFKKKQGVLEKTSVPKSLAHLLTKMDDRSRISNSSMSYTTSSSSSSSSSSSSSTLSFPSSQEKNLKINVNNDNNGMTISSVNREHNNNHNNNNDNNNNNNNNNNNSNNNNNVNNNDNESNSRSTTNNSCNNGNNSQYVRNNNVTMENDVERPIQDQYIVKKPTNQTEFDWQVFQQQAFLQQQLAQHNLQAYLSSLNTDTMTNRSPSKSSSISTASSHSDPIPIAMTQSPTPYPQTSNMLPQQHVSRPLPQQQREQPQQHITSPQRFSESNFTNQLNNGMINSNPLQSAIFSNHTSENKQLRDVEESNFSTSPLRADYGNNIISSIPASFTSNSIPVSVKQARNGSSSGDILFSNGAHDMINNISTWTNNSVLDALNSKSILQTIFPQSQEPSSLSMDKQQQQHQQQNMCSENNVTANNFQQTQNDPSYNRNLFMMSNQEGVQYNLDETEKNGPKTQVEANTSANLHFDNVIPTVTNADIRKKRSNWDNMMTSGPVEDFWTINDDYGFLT
Description: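 Universal 'all 10-mer' protein binding microarrays (Agilent AMADID 015681) probed with GST-tagged S. cerevisiae TFs (full-length or DBD) made by in vitro transcription/translation (PURExpress), about 100-200 nM. Bound TF was detected with fluorescent anti-GST. Each ungapped 8-mer (which stands for itself and its reverse complement) is scored by the PBM enrichment score (E-score), a modified Wilcoxon-Mann-Whitney statistic from -0.5 to +0.5, computed with the Universal PBM Analysis Suite. Scale: above 0.35 generally sequence-specific binding.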
For ACTCGGTG, the “PBM E-score” value was 0.0389.
For TATTGAAA, the “PBM E-score” value was 0.0175.
For TCCACGGA, the “PBM E-score” value was 0.406.
GTCCCTAA was tested, and the “PBM E-score” value was -0.0663.
In the case of AATATGCC, the “PBM E-score” value is reported as -0.0168.
With ACCCTTCG the “PBM E-score” value was 0.0769.
AGGAGGCC was tested, and the “PBM E-score” value was -0.164.
CGGACTTC was tested, and the “PBM E-score” value was 0.473.
GTCCGAAA was tested, and the “PBM E-score” value was 0.426.
For CGCGGAGC, the “PBM E-score” value was 0.41.
CCGGAATA was tested, and the “PBM E-score” value was 0.434.
With ACACAAGA the “PBM E-score” value was -0.0979.
With GCCTCCAC the “PBM E-score” value was -0.044.
With GCGATGCC the “PBM E-score” value was 0.0401.
In the case of ATCAAGGG, the “PBM E-score” value is reported as -0.1.
CGAAAGAC was tested, and the “PBM E-score” value was 0.133.
For GGAGGTTA, the “PBM E-score” value was 0.101.
CGCTTTTA was tested, and the “PBM E-score” value was 0.129.
In the case of ATCGCCGG, the “PBM E-score” value is reported as 0.421.
With AGTTCCGC the “PBM E-score” value was 0.383.
With ACGCCCCG the “PBM E-score” value was 0.229.
With ATTCGGCC the “PBM E-score” value was 0.284.
For GATCCTGC, the “PBM E-score” value was -0.00417.
In the case of AATCTTGA, the “PBM E-score” value is reported as -0.172.
For CACTACGG, the “PBM E-score” value was 0.201.
For CCTCGGAG, the “PBM E-score” value was 0.456.
TAGCCGAA was tested, and the “PBM E-score” value was 0.141.
CAGTTCCG was tested, and the “PBM E-score” value was 0.348.
With GAGCCGGC the “PBM E-score” value was 0.325.
In the case of AACGGAGT, the “PBM E-score” value is reported as 0.448.
With AGGAGTTC the “PBM E-score” value was 0.109.
In the case of ATCGGACA, the “PBM E-score” value is reported as 0.419.
With AGCTCCCG the “PBM E-score” value was 0.0891.
CCCCGCAG was tested, and the “PBM E-score” value was 0.302.
In the case of CATCGGGG, the “PBM E-score” value is reported as 0.314.
In the case of GCATTGGA, the “PBM E-score” value is reported as 0.0238.
With AGGATCCG the “PBM E-score” value was 0.226.
For AGCGTCTC, the “PBM E-score” value was 0.0181.
With TCGGACAA the “PBM E-score” value was 0.434.
For AAAGAAGA, the “PBM E-score” value was -0.0104.
With CGGATTCC the “PBM E-score” value was 0.427.
In the case of AGGAATAC, the “PBM E-score” value is reported as -0.0793.
For CAGCTCCA, the “PBM E-score” value was -0.152.
For GGGAGAAA, the “PBM E-score” value was 0.0906.
With CGAACTCG the “PBM E-score” value was 0.0307.
ACGTCTTA was tested, and the “PBM E-score” value was -0.241.
In the case of AGGAGCGC, the “PBM E-score” value is reported as -0.0703.
For ATCCGTAC, the “PBM E-score” value was 0.112.
ATGTTCCG was tested, and the “PBM E-score” value was 0.429.
With CCCGCGGG the “PBM E-score” value was 0.363.
GAAGACAA was tested, and the “PBM E-score” value was -0.0383.
ATACCGTC was tested, and the “PBM E-score” value was 0.153.
For CTGGGCAC, the “PBM E-score” value was -0.183.
For CACGGATC, the “PBM E-score” value was 0.242.
With CTCAAAGA the “PBM E-score” value was -0.2.
With ATTCATAC the “PBM E-score” value was 0.0829.
CGGGGTTC was tested, and the “PBM E-score” value was 0.401.
With CGAACTCA the “PBM E-score” value was -0.0578.
For GTCAAGAC, the “PBM E-score” value was -0.133.
In the case of CTTTACAC, the “PBM E-score” value is reported as 0.022.
For CTCCGATC, the “PBM E-score” value was 0.46.
With GGCGCATA the “PBM E-score” value was 0.0769.
With ATAGTCCG the “PBM E-score” value was 0.413.
AATACCGT was tested, and the “PBM E-score” value was 0.211.
GACTGGGA was tested, and the “PBM E-score” value was 0.0171.
For TAGCCGGA, the “PBM E-score” value was 0.42.
For GGGAATCA, the “PBM E-score” value was -0.0137.
In the case of AGAGCTGC, the “PBM E-score” value is reported as -0.0659.
In the case of ATCCTCAG, the “PBM E-score” value is reported as 0.0306.
With ATTGTCCC the “PBM E-score” value was 0.0603.
For GGAAGTTA, the “PBM E-score” value was 0.204.
ATCCTGGA was tested, and the “PBM E-score” value was -0.101.
In the case of ACCTCATA, the “PBM E-score” value is reported as -0.101.
With CGCGTTAA the “PBM E-score” value was 0.0131.
With GTGGAGCA the “PBM E-score” value was -0.158.
In the case of AGTCTCCG, the “PBM E-score” value is reported as 0.434.
For CGAACTGC, the “PBM E-score” value was 0.0356.
CAGGTTCC was tested, and the “PBM E-score” value was 0.0369.
For CGCCGGCC, the “PBM E-score” value was 0.367.
AAATTCCA was tested, and the “PBM E-score” value was 0.115.
ACATCCGC was tested, and the “PBM E-score” value was 0.352.
GATCGGGC was tested, and the “PBM E-score” value was 0.184.
ACCTCAAT was tested, and the “PBM E-score” value was -0.178.
In the case of AGGAGCGA, the “PBM E-score” value is reported as -0.0963.
For TGTCCAAA, the “PBM E-score” value was -0.0727.
CGCCCGAA was tested, and the “PBM E-score” value was 0.111.
GGACGGAC was tested, and the “PBM E-score” value was 0.359.
With ATGCCGCG the “PBM E-score” value was 0.304.
For ACTTCAGA, the “PBM E-score” value was -0.0177.
AAACGCCA was tested, and the “PBM E-score” value was 0.0115.
For ACTCCCGG, the “PBM E-score” value was 0.396.
In the case of ACGGAGCT, the “PBM E-score” value is reported as 0.395.
For CAACCGGC, the “PBM E-score” value was 0.27.
For ATACTGCC, the “PBM E-score” value was 0.013.
With GCACTCGC the “PBM E-score” value was 0.0715.
With GCACCACC the “PBM E-score” value was 0.0569.
With ATTCCAAC the “PBM E-score” value was -0.176.
For CAATCCGG, the “PBM E-score” value was 0.393.
For CAGGAGAG, the “PBM E-score” value was -0.205.
In the case of AGCTAGAC, the “PBM E-score” value is reported as -0.174.
In the case of CGTATCAG, the “PBM E-score” value is reported as 0.0563.
For ACTCCGCT, the “PBM E-score” value was 0.417.
ACGGAAAC was tested, and the “PBM E-score” value was 0.278.
In the case of GGGCAACA, the “PBM E-score” value is reported as 0.0452.
ACCCGGGC was tested, and the “PBM E-score” value was 0.273.
In the case of AATTTCCC, the “PBM E-score” value is reported as 0.114.
For AATGCCGA, the “PBM E-score” value was 0.392.
With ATGAGCCG the “PBM E-score” value was -0.00632.
For GCAACAGA, the “PBM E-score” value was 0.0725.
AAAAGCCC was tested, and the “PBM E-score” value was 0.151.
CGTATGCC was tested, and the “PBM E-score” value was 0.107.
With CCCGGGCG the “PBM E-score” value was 0.291.
In the case of TCCGAAAA, the “PBM E-score” value is reported as 0.431.
For AAATCCGC, the “PBM E-score” value was 0.401.
In the case of CTTCGGCA, the “PBM E-score” value is reported as 0.274.
With AAGCCCGT the “PBM E-score” value was 0.0339.
In the case of ACTCCATC, the “PBM E-score” value is reported as 0.275.
In the case of GTGGAGAA, the “PBM E-score” value is reported as -0.0956.
With CACCGGTG the “PBM E-score” value was 0.306.
With GAACCGGA the “PBM E-score” value was 0.426.
In the case of CAGCGGAC, the “PBM E-score” value is reported as 0.257.
For CAGTAGCG, the “PBM E-score” value was 0.0152.
In the case of CCGGATCC, the “PBM E-score” value is reported as 0.42.
For CGTTTTGA, the “PBM E-score” value was -0.142.
In the case of CCGGAGCG, the “PBM E-score” value is reported as 0.458.
In the case of ATGGAGCG, the “PBM E-score” value is reported as -0.0671.
TCCGAAGA was tested, and the “PBM E-score” value was 0.433.
With ACTAGCAA the “PBM E-score” value was -0.104.
In the case of CGCGGAAC, the “PBM E-score” value is reported as 0.368.
With CGGCGGAC the “PBM E-score” value was 0.411.
For AAGTTACT, the “PBM E-score” value was 0.0192.
For TAGTCCAA, the “PBM E-score” value was -0.0998.
With GGAGCTCC the “PBM E-score” value was 0.348.
With CCCCGAGC the “PBM E-score” value was 0.219.
With AGTGCGAG the “PBM E-score” value was -0.276.
In the case of CATCGGCA, the “PBM E-score” value is reported as 0.284.
In the case of GCTGGGCA, the “PBM E-score” value is reported as -0.184.
For CCTATCAC, the “PBM E-score” value was -0.119.
In the case of CAGATAAC, the “PBM E-score” value is reported as 0.123.
With GCGATTCC the “PBM E-score” value was 0.237.
With TCCGCCGA the “PBM E-score” value was 0.437.
For CACTGGCC, the “PBM E-score” value was -0.0953.
In the case of CCTCTACA, the “PBM E-score” value is reported as -0.252.
In the case of TCACCGCA, the “PBM E-score” value is reported as 0.0213.
AGGAACAG was tested, and the “PBM E-score” value was -0.279.
CCGGAAAC was tested, and the “PBM E-score” value was 0.404.
AAACGCCG was tested, and the “PBM E-score” value was 0.412.
With AAGGTCAA the “PBM E-score” value was -0.195.
For CGGATATC, the “PBM E-score” value was 0.366.
With ACAAACTC the “PBM E-score” value was 0.155.
With GCCCCGAA the “PBM E-score” value was 0.301.
With AGCCGGAG the “PBM E-score” value was 0.455.
For GAATGCAA, the “PBM E-score” value was 0.00843.
In the case of CCAGGTCA, the “PBM E-score” value is reported as -0.253.
With ACCTCCGC the “PBM E-score” value was 0.425.
TCCCCGAA was tested, and the “PBM E-score” value was 0.357.
For CCAGTAGC, the “PBM E-score” value was 0.181.
CCGGCCGA was tested, and the “PBM E-score” value was 0.415.
With AACTCCGC the “PBM E-score” value was 0.49.
ACGGACAG was tested, and the “PBM E-score” value was 0.043.
With AGGGATTC the “PBM E-score” value was -0.0988.
GGGATTAA was tested, and the “PBM E-score” value was 0.223.
With AACCTAGT the “PBM E-score” value was -0.00542.
AGCTTACG was tested, and the “PBM E-score” value was -0.143.
For GGCCGGAA, the “PBM E-score” value was 0.422.
With ACGTCCGA the “PBM E-score” value was 0.346.
For CGCAGGGC, the “PBM E-score” value was 0.049.
For GGCCGAGA, the “PBM E-score” value was 0.272.
With AGACAGTC the “PBM E-score” value was -0.129.
For ACTACTAG, the “PBM E-score” value was -0.0129.
For ACCCCGAG, the “PBM E-score” value was 0.319.
With TATATGCA the “PBM E-score” value was -0.245.
With CCCGGACC the “PBM E-score” value was 0.376.
CGGAGCAG was tested, and the “PBM E-score” value was 0.417.
CCGGATTA was tested, and the “PBM E-score” value was 0.455.
